ELG1 genotoxic – induces genotoxicity in HEK293T cells with luciferase-tagged ELG1 | AID 504466 | HEK293T ELG1-luciferase reporter, luminescence, 16 h | Potency, µM (highest dose often 46 µM), for the others: at the top dose activity change, positive = activation, actives largely listed as activators | 1.3% of 330,000 active; further: % of control where 0% means no effect; nearly all actives have a fitted effect of over 60% in size
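Genotoxic stress is detected as increased luminescence from luciferase-tagged ELG1 in HEK293T cells, measured with ONE-Glo after a 16 hr treatment at 37 °C.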
p53 reactivation – re-activators of mutant p53; H1299 p53-A138V BP100-luciferase reporter, luminescence, 24 h; Potency, µM (series often up to 92.2 µM), for inactives: top-dose activity change, positive = activation, usual class: activators; 0.063% of 320,000 active; further: % of control where 0% means no effect; nearly all actives have a fitted effect of over 45% in size
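p53-null H1299 cells stably carrying temperature-sensitive p53-A138V and a BP100-luciferase reporter were pinned with compounds (4-point, 1:5 series) and held 24 hrs at 37 deg C. Luminescence was read 10 min after detection reagent.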
SMN2 splice enh – enhancers of SMN2 splice variant expression | AID 1458 | Potency, µM (top dose mostly 46.1 µM), for the others: top-dose activity change, positive = activation, hits mostly activators | 2.8% of 210,000 active | HEK293 SMN2-luciferase splicing reporter, luminescence, 30-36 h; further: % of control where 0% means no effect; nearly all actives have a fitted effect of over 55% in size
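HEK293 cells carry an SMN2 minigene-luciferase reporter in which exon 7 inclusion puts luciferase in frame. Cells were seeded at 2000 cells/well, attached for 10-12 hours, then exposed to compounds for 30-36 hours at 37C before ONE-Glo luminescence.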
NPC1 prom act – activates the NPC1 promoter; Huh7 NPC1 promoter luciferase reporter, 24 h; 2.4% of 320,000 active; AID 485313; Potency, µM (top dose mostly 9.22 µM), inactives show at the highest dose activation, most hits filed as activators; further: % of control where 0% means no effect; nearly all actives have a fitted effect of over 60% in size
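Readout is luciferase luminescence, reflecting NPC1 promoter activation in stably transfected Huh7 cells after 24 h compound exposure at 37 °C in reduced-serum medium with 10% FBS.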
Rab9 prom act – activates the Rab9 promoter; Huh7 Rab9 promoter-luciferase reporter, luminescence, 24 h; Potency, µM (doses to about 9.22 µM), inactives show top-dose activation, negative = inhibition, usual class: activators; 2.8% of 320,000 active; AID 485297; further: % of control where 0% means no effect; nearly all actives have a fitted effect of over 60% in size
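Luminescence read-out: Huh7 cells stably expressing Rab9-luciferase, treated 24 h with compound at 37 °C, then lysed with luciferase reagent for 10 min at ambient before reading.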
FLuc modulator – firefly luciferase modulation, counter-screen for miR-21 project; P08659; purified FLuc, Km substrates, luminescence inhibition; Potency, µM (top dose mostly 57.5 µM), without a hit: at the top dose activity change, negative = inhibition, hits mostly inhibitors; 6.9% of 360,000 active; AID 588342;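 further: plate controls were vehicle for no effect and reference inhibitor for full effect; nearly all actives have a fitted effect of over 55% in size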
Target sequence (P08659 whole entry, looked up): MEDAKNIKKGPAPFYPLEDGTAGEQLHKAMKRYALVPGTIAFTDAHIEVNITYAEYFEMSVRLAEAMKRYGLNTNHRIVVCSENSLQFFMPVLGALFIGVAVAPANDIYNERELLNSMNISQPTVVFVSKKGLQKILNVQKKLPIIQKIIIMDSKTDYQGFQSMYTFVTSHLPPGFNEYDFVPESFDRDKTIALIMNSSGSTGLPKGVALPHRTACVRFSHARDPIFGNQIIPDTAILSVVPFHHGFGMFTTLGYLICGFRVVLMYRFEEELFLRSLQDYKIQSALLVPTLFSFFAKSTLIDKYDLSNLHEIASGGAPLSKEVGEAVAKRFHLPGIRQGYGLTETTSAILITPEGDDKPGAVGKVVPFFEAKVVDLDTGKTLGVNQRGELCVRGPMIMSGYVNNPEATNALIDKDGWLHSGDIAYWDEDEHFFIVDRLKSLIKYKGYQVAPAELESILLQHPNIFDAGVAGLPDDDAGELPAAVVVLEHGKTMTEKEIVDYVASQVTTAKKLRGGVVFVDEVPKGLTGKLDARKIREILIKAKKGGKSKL
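Purified P. pyralis luciferase (10nM final) with 10uM D-luciferin and 10uM ATP (Km levels) in 50mM Tris acetate pH 7.5, 10mM Mg acetate, 0.01% Tween-20, 0.05% BSA; qHTS 6-point titration, ~60 µM downward; luminescence read.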
* = called active by the depositor; [ ] = another dose, or the depositor's remark. In the library only some 7.4% were active in any assay of this set; here they are far more common. The call rests on the fitted dose curve; in most records, active means well fitted curve in the direction sought with a large enough effect; inconclusive means small, poorly fitted or top-dose-only effect, or another doubt; inactive means no such curve, though single readings can be large; an effect the other way counts as inactive or inconclusive. Potency means the concentration at half of the fitted maximal effect.

Results for C(=N\c1nc2ccccc2n1Cc1ccccc1)/c1cccs1 ?
ELG1 genotoxic: -10.9%; p53 reactivation: -3.7%; SMN2 splice enh: -14.1%; NPC1 prom act: 1.2%; Rab9 prom act: 4.3%; FLuc modulator: 13.5µM*

What do the screens show for `COc1cc(C)ccc1OCCSc1nnc(-c2ccc(C)cc2)o1`?
FLuc modulator: -18.3%

What do the screens show for `Cc1ccc(/C=C/c2nc3ccccc3n2S(=O)(=O)c2ccc(Br)cc2)cc1`?
FLuc modulator: 0.757µM*

What do the screens show for `CCOc1ccccc1N(C)C(=O)Cn1cnc2sc(C)c(S(=O)(=O)N3CCC(C)CC3)c2c1=O`?
SMN2 splice enh: 6.2%; FLuc modulator: -1.6%

Results for CN(CC(=O)O/N=C(\N)c1ccccn1)S(=O)(=O)c1ccc(Br)cc1 ?
ELG1 genotoxic: -3.8%; p53 reactivation: 11.1%; SMN2 splice enh: -0.1%; NPC1 prom act: 4.8%; Rab9 prom act: 1.0%; FLuc modulator: 2.8%

How did CCOc1ccc(NC(=O)CS(=O)(=O)Cc2nc(-c3ccc(C)cc3)oc2C)cc1 do in these assays?
SMN2 splice enh: 1.9%; FLuc modulator: -0.2%

Results for COc1ccc(-c2nc(SCC(=O)NCc3nc4ccccc4n3C)n3[nH]c(=O)cc3n2)cc1 ?
FLuc modulator: 3.8%

How did O=C(CSc1nnc(NC(=O)Cc2ccccc2)s1)NCC1CCCO1 (stereo not given) do in these assays?
ELG1 genotoxic: -2.0%; p53 reactivation: 3.0%; SMN2 splice enh: -12.2%; NPC1 prom act: -1.8%; Rab9 prom act: -9.2%; FLuc modulator: -4.8%

Results for CC(=O)c1sc(NC(=O)c2ccco2)nc1-c1ccccc1 ?
ELG1 genotoxic: 14.6µM*; p53 reactivation: inconclusive; SMN2 splice enh: 27.6%; NPC1 prom act: inconclusive; Rab9 prom act: inconclusive; FLuc modulator: 10.7µM*

Results for CCC(=O)Nc1ccc(NC(=O)c2ccco2)c(OC)c1 ?
ELG1 genotoxic: inconclusive; p53 reactivation: inconclusive; SMN2 splice enh: 40.0%; NPC1 prom act: 23.7%; Rab9 prom act: inconclusive; FLuc modulator: 1.7%[2.3 µM]

What do the screens show for `CN(C)/C=N/c1ncn(-c2ncc(C(F)(F)F)cc2Cl)n1`?
ELG1 genotoxic: inconclusive; p53 reactivation: 19.3%; SMN2 splice enh: 11.2µM*; NPC1 prom act: 3.16µM*; Rab9 prom act: 2.24µM*; FLuc modulator: inconclusive

What do the screens show for `Oc1ccc(/C=C/c2ccc3cccc(O)c3n2)cc1Br`?
ELG1 genotoxic: 18.3µM*; p53 reactivation: inconclusive; NPC1 prom act: 15.6%; Rab9 prom act: 29.1%; FLuc modulator: 16.9µM*

How did COc1cc(NC(=O)c2csc3c2CCCC3)ncn1 do in these assays?
ELG1 genotoxic: 4.11µM*; p53 reactivation: 30.7%; SMN2 splice enh: 12.6µM*; NPC1 prom act: 3.55µM*; Rab9 prom act: 3.55µM*; FLuc modulator: 3.38µM*

What do the screens show for `Cc1noc(C)c1C(=O)Nc1ccc(-c2nnc3n2CCCCC3)cc1`?
ELG1 genotoxic: -0.6%; p53 reactivation: -4.7%; NPC1 prom act: -0.2%; Rab9 prom act: -2.5%; FLuc modulator: 5.4%

Results for CCOC(=O)Cn1cc(C(=O)c2cccs2)c2ccccc21 ?
ELG1 genotoxic: -1.6%; p53 reactivation: 0.0%; SMN2 splice enh: 0.141µM*; NPC1 prom act: 1.8%; Rab9 prom act: -5.1%; FLuc modulator: inconclusive

What do the screens show for `Cc1ccc(N(C(=O)Cn2nnc(-c3ccc(C)o3)n2)C(C(=O)NC2CCCC2)c2ccco2)cc1` (stereo not given)?
ELG1 genotoxic: 3.9%; p53 reactivation: 5.1%; SMN2 splice enh: 28.2µM*; NPC1 prom act: 2.2%; Rab9 prom act: -6.4%; FLuc modulator: -0.1%
